Data: PubChem BioAssay AID1159580 (chemical genetic matrix, 2015)
“And” between values parts separate entries of the source, which are not always exact repeats. Equal entries are not always repeated. Hit rate of the full screen: of about 5,500 compounds, about 2,000 (36%) were called active. Not shown: some 18% with an inconclusive outcome. No stated cut-off is given here; in the data, active means normalized growth mostly below about 0.91 (no sharp cut-off); inconclusive means no clear call, values can overlap the other calls; inactive means mostly above about 0.92. Some of the results follow.

Experiment: chemical genetic growth profiling, strain panel (AID 1159580);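 further: tested at 20 µM; growth read once vehicle control cultures reached saturation at 30 °C; 1 = growth at the plate median or of vehicle wells; lower values mean less growth of the strain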
Settings: S. cerevisiae deletion strains, growth OD

Measured: normalized growth

Oc1cccc(O)c1
inactive: locus YAL013W, strain DEP1, active compounds read low 1.01 | locus YAL021C, strain ccr4, active compounds read low 0.951 | locus YAL026C, strain drs2, active compounds read low 0.966 | locus YAL030W, strain snc1, active compounds read low 0.981 | locus YBL061C, strain skt5, active compounds read low 0.981 | locus YBR009C, strain hhf1, active compounds read low 0.981 | locus YBR021W, strain FUR4, active compounds read low 1.02 | locus YBR023C, strain chs3, active compounds read low 0.975 | locus YBR171W, strain sec66, active compounds read low 0.983 | locus YBR229C, strain ROT2, active compounds read low 1.01 | locus YBR231C, strain swc5, active compounds read low 0.99 | locus YBR279W, strain paf1, active compounds read low 1 | locus YCL011C, strain gbp2, active compounds read low 0.938 | locus YCL016C, strain dcc1, active compounds read low 0.956 | locus YCL029C, strain bik1, active compounds read low 0.987 | locus YCL061C, strain MRC1, active compounds read low 0.95 | locus YCL069W, strain vba3, active compounds read low 0.978 | locus YCR088W, strain abp1, active compounds read low 0.981 | locus YDL005C, strain med2, active compounds read low 0.977 | locus YDL035C, strain GPR1, active compounds read low 1.01 | locus YDL040C, strain nat1, active compounds read low 0.99 | locus YDL074C, strain BRE1, active compounds read low 1.01 | locus YDL101C, strain DUN1, active compounds read low 1 | locus YDL134C, strain PPH21, active compounds read low 0.999 | locus YDL185W, strain tfp1, active compounds read low 0.974 | locus YDL192W, strain arf1, active compounds read low 0.987 | locus YDR001C, strain nth1, active compounds read low 0.957 | locus YDR069C, strain doa4, active compounds read low 0.976 | locus YDR101C, strain arx1, active compounds read low 0.981 | locus YDR137W, strain rgp1, active compounds read low 0.942 | locus YDR150W, strain NUM1, active compounds read low 1.01 | locus YDR159W, strain sac3, active compounds read low 0.953 | locus YDR162C, strain NBP2, active compounds read low 1 | locus YDR195W, strain ref2 0.993 | locus YDR297W, strain sur2, active compounds read low 0.989 | locus YDR318W, strain mcm21, active compounds read low 0.985 | locus YDR334W, strain swr1, active compounds read low 0.969 | locus YDR335W, strain msn5, active compounds read low 0.983 | locus YDR388W, active compounds read low 0.986 | locus YDR392W, strain spt3, active compounds read low 0.872 | locus YDR502C, strain sam2, active compounds read low 0.984 | locus YEL003W, strain gim4, active compounds read low 0.985 | locus YEL037C, strain rad23, active compounds read low 0.977 | locus YEL061C, strain CIN8 (second series), active compounds read low 0.972 | locus YEL061C, strain CIN8, active compounds read low 1 | locus YER015W, strain faa2, active compounds read low 0.981 | locus YER016W, strain bim1, active compounds read low 0.982 | locus YER110C, active compounds read low 0.984 | locus YER111C, strain swi4, active compounds read low 0.981 | locus YER155C, strain BEM2 (second series), active compounds read low 0.973 | locus YER155C, strain BEM2, active compounds read low 1 | locus YER167W, strain BCK2, active compounds read low 1.01 | locus YFR010W, strain ubp6, active compounds read low 0.966 | locus YGL078C, strain dbp3, active compounds read low 0.987 | locus YGL086W, strain mad1, active compounds read low 0.994 | locus YGL167C, strain pmr1, active compounds read low 0.984 | locus YGL173C, strain kem1, active compounds read low 0.996 | locus YGL227W, strain vid30, active compounds read low 0.981 | locus YGL240W, strain doc1, active compounds read low 1.01 | locus YGL248W, strain PDE1, active compounds read low 1.01 | locus YGL253W, strain hxk2, active compounds read low 0.962 | locus YGR135W, strain pre9, active compounds read low 0.986 | locus YGR252W, strain gcn5, active compounds read low 0.974 | locus YHR013C, strain ard1, active compounds read low 0.947 | locus YHR027C, strain rpn1, active compounds read low 0.985 | locus YHR030C, strain SLT2, active compounds read low 1.01 and 1.03 | locus YHR079C, strain IRE1 (second series), active compounds read low 0.987 | locus YHR079C, strain IRE1, active compounds read low 1.05 | locus YHR094C, strain hxt1, active compounds read low 0.993 | locus YHR129C, strain ARP1, active compounds read low 1.02 | locus YHR142W, strain chs7, active compounds read low 0.954 | locus YHR200W, strain rpn10, active compounds read low 0.987 | locus YIL066C, strain RNR3, active compounds read low 0.999 | locus YIL073C, strain SPO22, active compounds read low 0.993 | locus YIL125W, strain kgd1, active compounds read low 0.986 | locus YIR030C, strain dcg1, active compounds read low 0.991 | locus YJL092W, strain hpr5, active compounds read low 0.963 | locus YJL095W, strain BCK1 (second series), active compounds read low 0.987 | locus YJL095W, strain BCK1, active compounds read low 1.02 and 0.997 | locus YJL115W, strain asf1, active compounds read low 0.978 | locus YJL129C, strain trk1, active compounds read low 0.974 | locus YJL134W, strain LCB3, active compounds read low 1.01 | locus YJL154C, strain vps35, active compounds read low 0.977 | locus YJL164C, strain tpk1, active compounds read low 0.947 | locus YJL166W, strain qcr8, active compounds read low 1 | locus YJL168C, strain set2, active compounds read low 0.988 | locus YJL187C, strain SWE1 (second series), active compounds read low 1.01 | locus YJL187C, strain SWE1, active compounds read low 0.989 | locus YJR043C, strain POL32, active compounds read low 1.01
